Among the data in PubChem BioAssay (NCI) are growth values, retold here.

Test systems include NCI-H23 lung; NCI-H226 lung; NCI-H322M lung; HOP-62 NSCLC; NCI-H460 lung; HOP-92 NSCLC; NCI-H522 lung; A549/ATCC NSCLC; 786-0 renal; COLO 205 colon.
What all share (experiment): NCI-60 one-dose screen, 48 h (100 = growth as untreated, 0 = no growth, -100 = all killed)
Conditions in all cases: 10 µM unless noted

Values joined by “and” are separate entries in the source; they are usually repeats but may differ in a detail not shown here. Equal entries are not always repeated. Compounds without any hit were thinned out: in the full panel of roughly 83,000, 20% have a hit.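 Treatment: one concentration, 48 hours, 96-well format. Scoring: percent growth, with anything below 10 considered active.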 A number with no mark means an inactive call. Active and inactive are the calls of the source.

With `Nc1ccc(-c2ccc(N)c(Br)c2)cc1Br`, the growth is 53.9% with NCI-H23 lung; 56.9% with NCI-H226 lung; 77.3% in the assay with NCI-H322M lung; 55.4% in the assay on HOP-62 NSCLC; 44.3% in the assay on NCI-H460 lung; 41.8% in the assay with HOP-92 NSCLC. Further, the growth in the assay with NCI-H522 lung is 57%; in the assay on A549/ATCC NSCLC, 42.2%; with 786-0 renal, 52.9%; in the assay with COLO 205 colon it was 82.6%.

As for `O=C1C=CC(=O)N1c1ccc2ccccc2c1`, the growth in the assay on NCI-H23 lung was 93.4% and 103%; with NCI-H226 lung, 97.6% and 111%; in the assay on NCI-H322M lung, 118% and 103%; with HOP-62 NSCLC, 101%; in the assay with NCI-H460 lung, 110% and 111%; in the assay with HOP-92 NSCLC, 81.8% and 84.1%. Moreover, the growth was -58.9% (active) and -24.2% (active) in the assay with NCI-H522 lung; 99% in the assay on A549/ATCC NSCLC; 103% and 104% in the assay on 786-0 renal; -58.5% (active) and -42.5% (active) with COLO 205 colon.

As for `c1ccc(Cc2cccc[n+]2C(c2ccccc2)c2ccccc2)cc1`, the growth with NCI-H23 lung was 38.2%; in the assay with NCI-H226 lung, 74.7%; in the assay on NCI-H322M lung, 77.9%; in the assay with HOP-62 NSCLC it was 72%; with NCI-H460 lung, 66.3%; with HOP-92 NSCLC it was 32.5%. For the same compound, the growth was 10.2% with NCI-H522 lung, 58.5% in the assay on A549/ATCC NSCLC, 85.6% in the assay on 786-0 renal and 24.4% with COLO 205 colon.

`O=C(Nc1ccc2ccccc2c1)c1cc2ccccc2cc1O`: the growth with NCI-H23 lung was 81.5%; in the assay on NCI-H226 lung, 91.6%; with NCI-H322M lung it was 75.7%; in the assay on HOP-62 NSCLC, 98.8%; in the assay on NCI-H460 lung it was 85.4%; with HOP-92 NSCLC it was 63.7%. Moreover, the growth with NCI-H522 lung is 62.6%; with A549/ATCC NSCLC, 84.6%; in the assay with 786-0 renal, 85.6%; in the assay with COLO 205 colon, 110%.

In the case of `CC(=O)Nc1c(I)c(NC(C)=O)c(I)c(C(=O)O)c1I`, the growth is 110% in the assay on NCI-H23 lung; 97.4% and 113% in the assay with NCI-H226 lung; 102% and 101% in the assay with NCI-H322M lung; 112% and 97.9% in the assay on HOP-62 NSCLC; 109% and 103% in the assay on NCI-H460 lung; 94.3% in the assay on HOP-92 NSCLC. The growth is 102% and 24.5% in the assay on NCI-H522 lung; 105% in the assay on A549/ATCC NSCLC; 97.3% and 114% in the assay on 786-0 renal; 115% and 119% in the assay on COLO 205 colon.

As for `COC(=O)N/N=C/c1c[n+]([O-])c2ccccc2[n+]1[O-]`, the growth in the assay on NCI-H23 lung is 98.6%; with NCI-H226 lung it was 109%; in the assay on NCI-H322M lung it was 98.3%; in the assay on HOP-62 NSCLC it was 22.7%; with NCI-H460 lung, 105%; in the assay with HOP-92 NSCLC, 96.5%. In addition, the growth in the assay on NCI-H522 lung is 92.9%; with A549/ATCC NSCLC it was 93.1%; in the assay on 786-0 renal, 93.8%; in the assay on COLO 205 colon, -45.4% (active).

Turning to `O=C(CC1(O)C(=O)Nc2ccc(Br)cc21)c1ccc(Cl)cc1` (stereo not given), the growth was 96.8% with NCI-H23 lung; 80.1% in the assay with NCI-H226 lung; 105% in the assay with NCI-H322M lung; 88.7% in the assay with HOP-62 NSCLC; 106% with NCI-H460 lung; 86.1% in the assay on HOP-92 NSCLC. The growth is 81% in the assay with NCI-H522 lung, 90.5% in the assay on A549/ATCC NSCLC, 114% with 786-0 renal and 109% in the assay on COLO 205 colon.

On to `Cc1nc2sc(C(=O)Nc3cccc(Cl)c3C)c(N)c2cc1C(O)c1ccccc1` (stereo not given), for which the growth is 19.8% in the assay with NCI-H23 lung; 43.5% with NCI-H226 lung; 49.8% in the assay on NCI-H322M lung; 33.6% in the assay with HOP-62 NSCLC; 3.15% (active) with NCI-H460 lung; 30% in the assay with HOP-92 NSCLC. Further, the growth is 4.83% (active) with NCI-H522 lung, 16.2% with A549/ATCC NSCLC, 16.5% with 786-0 renal and -0.762% (active) in the assay on COLO 205 colon.

Turning to `N#Cc1ccccc1OCC(=O)Nc1nc2c(s1)COc1ccccc1-2`, the growth is 99.3% with NCI-H23 lung; 93.2% with NCI-H226 lung; 102% in the assay with NCI-H322M lung; 105% in the assay with HOP-62 NSCLC; 107% in the assay on NCI-H460 lung; 106% in the assay on HOP-92 NSCLC. Further, the growth with NCI-H522 lung was 103%; with A549/ATCC NSCLC it was 98.9%; in the assay with 786-0 renal, 102%; with COLO 205 colon, 105%.

Regarding `O=C(O)c1ccccc1Cc1ccc(F)c2ccccc12`, the growth was 97.5% and 105% with NCI-H23 lung; 107% in the assay with NCI-H226 lung; 109% and 112% in the assay on NCI-H322M lung; 94.3% and 109% with HOP-62 NSCLC; 109% and 99.2% in the assay on NCI-H460 lung; 74.6% with HOP-92 NSCLC. Besides, the growth in the assay on NCI-H522 lung was 94.5% and 89.9%; with A549/ATCC NSCLC, 101% and 95.3%; in the assay with 786-0 renal, 125% and 110%; in the assay with COLO 205 colon it was 101% and 121%.

With `Nc1[nH]nc(Nc2ccccc2)c1-c1nc2ccccc2s1`, the growth in the assay on NCI-H23 lung is 24.2%; with NCI-H226 lung it was 57.3%; in the assay with NCI-H322M lung it was 37.6%; with HOP-62 NSCLC, 28.6%; in the assay with NCI-H460 lung, 5.94% (active); with HOP-92 NSCLC, -15.8% (active). Also, the growth in the assay with NCI-H522 lung was -44.6% (active); in the assay with A549/ATCC NSCLC it was 20%; in the assay on 786-0 renal, 10.2%; with COLO 205 colon it was 64.2%.
